Results: publication PMC4336329 (PLoS ONE, 2015)
Hit rate of the full screen: of about 310,000 compounds, about 14,000 (4.5%) showed an effect of 50% or more. Effects have a minus sign here. Shown is part of a subset that was picked to be rich in strong results.

Molecular target: human ether-à-go-go-related gene (hERG) potassium channel (human, UniProt Q12809)
Test: primary screen, population patch clamp on CHO cells stably expressing hERG; higher = less effect of the substance
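Note: peak tail current of the secondary pulse compared with the same well before compound.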

Sequence of human ether-à-go-go-related gene (hERG) potassium channel (Q12809 whole entry, looked up): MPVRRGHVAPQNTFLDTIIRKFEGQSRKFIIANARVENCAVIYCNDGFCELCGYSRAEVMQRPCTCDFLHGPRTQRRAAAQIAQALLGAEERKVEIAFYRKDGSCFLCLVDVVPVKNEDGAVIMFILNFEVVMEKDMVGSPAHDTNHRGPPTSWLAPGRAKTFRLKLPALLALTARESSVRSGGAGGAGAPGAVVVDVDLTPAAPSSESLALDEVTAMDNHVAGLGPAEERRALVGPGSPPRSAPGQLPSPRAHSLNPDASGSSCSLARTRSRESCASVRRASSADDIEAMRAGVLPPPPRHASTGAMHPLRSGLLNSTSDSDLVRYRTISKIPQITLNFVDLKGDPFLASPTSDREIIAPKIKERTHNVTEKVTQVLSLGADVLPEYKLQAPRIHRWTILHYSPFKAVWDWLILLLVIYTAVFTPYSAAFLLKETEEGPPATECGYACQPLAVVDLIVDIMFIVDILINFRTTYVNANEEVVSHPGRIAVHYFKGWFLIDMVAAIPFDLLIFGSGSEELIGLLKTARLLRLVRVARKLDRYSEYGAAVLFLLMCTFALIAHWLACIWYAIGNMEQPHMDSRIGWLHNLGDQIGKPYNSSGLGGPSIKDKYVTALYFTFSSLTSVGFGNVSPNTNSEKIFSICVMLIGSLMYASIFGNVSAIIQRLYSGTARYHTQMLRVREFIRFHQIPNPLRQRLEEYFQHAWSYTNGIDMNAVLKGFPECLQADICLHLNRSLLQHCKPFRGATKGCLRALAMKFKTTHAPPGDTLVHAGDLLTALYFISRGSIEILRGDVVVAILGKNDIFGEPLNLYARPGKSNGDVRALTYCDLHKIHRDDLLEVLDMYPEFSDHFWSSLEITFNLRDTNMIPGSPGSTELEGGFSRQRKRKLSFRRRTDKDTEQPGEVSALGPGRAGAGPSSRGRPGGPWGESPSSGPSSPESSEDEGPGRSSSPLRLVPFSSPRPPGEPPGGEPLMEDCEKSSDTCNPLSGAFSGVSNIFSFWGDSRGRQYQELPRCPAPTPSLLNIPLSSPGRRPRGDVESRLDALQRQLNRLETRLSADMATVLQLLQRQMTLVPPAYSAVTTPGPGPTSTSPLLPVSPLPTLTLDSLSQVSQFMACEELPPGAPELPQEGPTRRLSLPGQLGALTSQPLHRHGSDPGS

Row | Compound | hERG current change (%, negative = inhibition) at 10uM
1 | CC(C)(C)c1cc(CN2CCCCC2)cc(C(C)(C)C)c1O | -50.7%
2 | O=C(/C=C/c1ccco1)N/C(=C\c1ccco1)C(=O)NCCc1nc2ccccc2[nH]1 | -22.6%
3 | COc1ccc(Cn2nnnc2C(c2cc3cc(C)cc(C)c3[nH]c2=O)N2CCOCC2)cc1 (stereo not drawn) | -58.2%
4 | O=C(c1ccco1)N1CCN(C(=O)c2cn(-c3ccccc3)nc2-c2ccccc2)CC1 | -86.5%
5 | CCOC(=O)C(CC)Sc1nnc2cc(C)c3ccccc3n12 (stereo not drawn) | -38%
6 | C=C(C)Cn1c(SCCCO)nc2c1c(=O)[nH]c(=O)n2C | -4.83%
7 | c1cn(CCCNc2ncnc3sc4c(c23)CCC4)cn1 | -37.5%
8 | O=C(CCN1C(=O)COc2ccccc21)NCCCN1CCN(c2ccc(F)cc2)CC1 | -63.7%
9 | O=C(NCCOc1ccccc1F)c1ccc2c(=O)n3c(nc2c1)CCC3 | -20.8%
10 | Cc1ccn2cc(CCNC(=O)c3ccc(Br)o3)nc2c1 | -57.5%
11 | FC(F)(F)c1cccc(NC(=S)N2CCN(c3cccc(C(F)(F)F)c3)CC2)c1 | 16.6%
12 | COc1ccc(-c2[nH]ncc2CN2CCN(C(=O)c3ccco3)CC2)cc1F | -6.81%
13 | CC(=O)N1c2c(cc(Br)cc2S(=O)(=O)NCc2ccccc2)CC1C (stereo not drawn) | -35.5%
14 | COCCOC(=O)c1c(N)n(Cc2ccc(OC)cc2)c2nc3ccccc3nc12 | -75.4%
15 | COCCNC(=O)c1cccc(OC2CCN(Cc3ccc(C(C)C)cc3)CC2)c1 | -70.7%
16 | Cc1cccn2c(=O)c3cc(C(=O)NCC4CCCO4)c(=N)n(C4CCCCC4)c3nc12 (stereo not drawn) | -77.3%
17 | CCOC(=O)c1c(NCc2ccccc2)n[nH]c1C | 5%
18 | O=C(CSc1nc(C(F)(F)F)cc(=O)[nH]1)N1CCCC1 | 19%
19 | CCOC(=O)c1c(C)[nH]c(C)c1S(=O)(=O)N(C)CC(=O)NCc1cccc(C)c1 | -13.3%
20 | c1ccc(NC2=Nc3cccc4cccc2c34)cc1 | 1.71%
21 | COc1ccc2c(c1)c(CC(=O)O)c(C)n2C(=O)c1ccc(Cl)cc1 | 6.45%

Row | Compound | hERG current change (%, negative = inhibition) at 10uM
22 | O=C(C1=C(O)C(=O)N(CC2CCCO2)C1c1ccc(Cl)cc1)c1ccco1 (stereo not drawn) | 12.3%
23 | CCN(CC)c1cc(NCCO)c([N+](=O)[O-])c2nonc12 | -25.1%
24 | CC(O)(C#CCN1CCCCC1)c1ccccc1 (stereo not drawn) | 1.9%
25 | CCSCc1nnc(SCC(=O)Nc2cccc(C(C)=O)c2)n1C | 11.9%
26 | CCOc1ccc(NC(=O)NCc2ccc3c(c2)OCO3)cc1 | 9.08%
27 | COc1ccc(CCN2C(=O)NC(NC(C)=O)(C(F)(F)F)C2=O)cc1OC (stereo not drawn) | 7.51%
28 | COC(=O)C(Cc1ccccc1)NC(=O)c1cc(=O)[nH]c2ccccc12 (stereo not drawn) | 17.6%
29 | N#CCCn1cc(C(=O)Nc2ccc(C(=O)O)cc2)c(-c2cccs2)n1 | 21%
30 | Cc1cc(N2CCCC(C(=O)Nc3cccc(Cl)c3)C2)n2ncnc2n1 (stereo not drawn) | -38%
31 | CN1CCN(CCCNC(=O)CCc2nnc3n(Cc4ccccc4Cl)c(=O)c4ccccc4n23)CC1 | 5.29%
32 | C=CCNC(=O)NC(=O)CSc1nc2cc([N+](=O)[O-])ccc2n1-c1cccc(C(F)(F)F)c1 | 20.8%
33 | COc1ccc(NC(=O)c2ccc3ncsc3c2)c2ccccc12 | 4.56%
34 | COc1ccc(NC(=O)/C(=C\c2ccc(OS(=O)(=O)c3ccc(C)cc3)cc2)NC(=O)c2ccccc2)cc1 | 17.1%
35 | CCC(=O)Nc1nnc(SCC(=O)N2c3ccccc3CC2C)s1 (stereo not drawn) | 5.26%
36 | CC(=O)Nc1ccc(S(=O)(=O)N2CCN(c3cc(C)nc4ccccc34)CC2)cc1 | -88.5%
37 | CCN(CC)c1ccc(NC(=S)NCC2CCCO2)cc1 (stereo not drawn) | 7.83%
38 | CN1CCN(CC2(O)CCN(S(=O)(=O)c3ccc(Cl)cc3)CC2)CC1 | -36%
39 | CCN1CCN(CCCNC(=O)CCC(=O)N2CCOc3ccccc32)CC1 | -13%
40 | CCCc1ccc2oc(C(=O)N3CCCC3)c(C)c2c1 | -7.11%
41 | CC(c1ccccc1)n1c(-c2ccc(Cl)cc2)n[nH]c1=S (stereo not drawn) | 13.9%
42 | Cc1cc2nc(-c3ccc4c(c3)CCC4)ccn2n1 | -2.72%

Row | Compound | hERG current change (%, negative = inhibition) at 10uM
43 | CCc1cc(=O)oc2cc(OCC(=O)N3C[C@H]4C[C@@H](C3)c3cccc(=O)n3C4)c(Cl)cc12 | -3.61%
44 | Cc1ccc(-c2c(C)sc3nc(CN4CCN(CC(=O)NC5CC5)CC4)[nH]c(=O)c23)cc1 | -71.5%
45 | CCCCCc1ccc(OCCCC[n+]2cccc(C)c2)c(CCCCC)c1.[Cl-] | -71.1%
46 | c1ccc(-c2cn(CC3CCCCC3)nn2)cc1 | -1.74%
47 | O=C1COc2ccc3ccccc3c2CN1 | 6.37%
48 | N#Cc1nc(-c2ccco2)oc1N1CCN(C(c2ccccc2)c2ccccc2)CC1 | -0.82%
49 | CC1CCCN(C/C=C/c2ccccc2[N+](=O)[O-])C1 (stereo not drawn) | -23.1%
50 | COc1ccc(C(=O)NC2CCN(Cc3c(F)cccc3Cl)CC2)cc1OC | -1.46%
51 | Cl.O=C(COc1ccc(Cl)cc1)N(c1ccccc1Cl)C1CN2CCC1CC2 (stereo not drawn) | -50.5%
52 | CC1(C)Cc2c(c(N3CCOCC3)nc3sc4c(NN)ncnc4c23)CS1 | -5.43%
53 | CN(Cc1ccccc1OCCO)CC1CCCN(CCc2ccc(Cl)cc2)C1 (stereo not drawn) | -66.9%
54 | O=c1c2ccccc2c(=O)n(-c2ccccc2)n1CCCCBr | -63.5%
55 | Cc1ccc(C)c(NS(=O)(=O)c2cc(C(=O)Nc3ccccc3-c3ccccc3)ccc2C)c1 | 18.2%
56 | CCCn1c(-c2cccc([N+](=O)[O-])c2)nc2c1c(=O)[nH]c(=O)n2Cc1ccccc1 | -66.4%
57 | CCC(=O)c1ccc(OCC(O)CNCc2ccc(F)cc2)cc1 (stereo not drawn) | -52.2%
58 | CCOC(=O)c1[nH]c(C)c(C(=O)OCCN2C(=O)c3ccccc3C2=O)c1C | -1.16%
59 | CC(Oc1ccc(Br)cc1)C(=O)Nc1cc(S(=O)(=O)N2CCOCC2)ccc1N1CCCC1 (stereo not drawn) | -5.62%
60 | Cc1ccc(-n2c(N)c(C(=O)NCc3cccnc3)sc2=S)cc1 | 23.5%
61 | O=C(CCN1CCc2ccccc2C1)Nc1ccccc1 | -24.2%
62 | CCc1ccc2[nH]c(=O)c(C(c3nnnn3Cc3ccc(OC)cc3)N3CCOCC3)cc2c1 (stereo not drawn) | -19.1%
63 | Cc1cc2cc3c(C)cc(=O)oc3c(C)c2o1 | 19.8%

Row | Compound | hERG current change (%, negative = inhibition) at 10uM
64 | O=C(c1ccc(Br)s1)N1CCN(Cc2ccc3c(c2)OCO3)CC1 | -36.3%
65 | CN(CC(=O)Nc1ccc(Cl)c(Cl)c1)C1CCCCC1.O=C(O)C(=O)O | -7.28%
66 | CNC1=C(N(C(C)=O)c2ccc(Br)cc2)C(=O)c2ccccc2C1=O | 11.5%
67 | CCC1CCCCN1Cc1ccc(CNS(=O)(=O)c2ccc3c(c2)oc(=O)n3C)o1 (stereo not drawn) | -19.3%
68 | CC(C)C(c1nnnn1Cc1ccc(F)cc1)N1CCSCC1 (stereo not drawn) | -20.7%
69 | COc1ccc(C(=O)NC(=S)N2CCN(c3ccc([N+](=O)[O-])cc3)CC2)cc1 | -49.2%
70 | O=C(O)CCC(=O)NNc1nc(-c2ccccc2)c2cc(Cl)ccc2n1 | 14.4%
71 | CCOCCCN(C)C1CCN(C(=O)c2oc3ccccc3c2NC(=O)Cc2ccc(F)cc2)CC1 | -77.8%
72 | Cc1cc(C)cc(NC(=O)C(c2ccccc2)N2CCN(CC(=O)NC3CC3)CC2)c1 (stereo not drawn) | -28.3%
73 | CC(=O)c1ccc(N2CCN(C(=S)NCCCN(C)C)CC2)cc1 | 2.47%
74 | Cc1[nH]c(=O)[nH]c(=O)c1S(=O)(=O)Nc1ccc(F)cc1Cl | 17.1%
75 | CN(C)C(=O)c1cc(C(=O)c2ccccc2Cl)c[nH]1 | 11.8%
76 | CCOC(=O)c1ccc(NC(=O)CN(C)S(=O)(=O)c2ccc(OC)cc2)cc1 | 6.82%
77 | COc1ccc(N2CCN(CC(=O)Nc3ccc(C)c(C)c3)CC2)cc1 | -17.3%
78 | Cc1ccccc1S(=O)(=O)NCc1cccnc1 | 5.17%
79 | O=C(Nc1ccnn1C1CCN(C/C=C/c2ccccc2)CC1)c1cccc(F)c1 | -70.9%
80 | COc1ccccc1OCC(=O)Nc1ccccc1C(=O)NC1CC1 | -8.86%
81 | CCCCn1c(SCC(=O)NC2CC2)nc2ccccc2c1=O | -4.62%
82 | CC(C)(C)NC(=O)c1ccc2c(c1)C1C3CCC(C3)C1C(c1ccccc1)N2 (stereo not drawn) | 5.59%
83 | c1ccc(-c2ccc(CN3C[C@@H]4C(c5ccccc5)C5(c6ccccc6)CC4(C5)[C@H]3c3ccccc3)cc2)cc1 (stereo partly drawn) | -5.02%
84 | Cc1ccc(CN2CCN(/N=C/c3ccccc3)CC2)cc1 | -12.7%
